Test results published in PubChem BioAssay AID1159580 (chemical genetic matrix, 2015).
Several values for one entry are separate records, joined by “and”; a condition that tells them apart may be missing. Equal entries are not always repeated. The campaign covered roughly 5,500 compounds. About 2,000 (36%) were called active. Inconclusive results (about 18%) are left out. Cut-off read from the data, not from the text of the source: active = normalized growth mostly below about 0.91 (no sharp cut-off); inconclusive = no clear call, values can overlap the other calls; inactive = mostly above about 0.92. The list shows a part of the results.

Assay: chemical genetic growth profiling, strain panel (AID 1159580);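 note: tested at 20 µM; growth read once vehicle control cultures reached saturation at 30 °C; 1 = growth at the plate median or of vehicle wells; lower values mean less growth of the strain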
Conditions: S. cerevisiae deletion strains, growth OD

Measured: normalized growth

COc1ccc([C@H]2Oc3cc(OC)cc(OC)c3C[C@H]2O)cc1
inactive: locus YAL013W, strain DEP1, active compounds read low 1.01 | locus YAL021C, strain ccr4, active compounds read low 1 | locus YAL026C, strain drs2, active compounds read low 0.995 | locus YAL030W, strain snc1, active compounds read low 0.993 | locus YBL061C, strain skt5, active compounds read low 0.997 | locus YBR009C, strain hhf1, active compounds read low 1.01 | locus YBR021W, strain FUR4, active compounds read low 1.06 | locus YBR023C, strain chs3, active compounds read low 1 | locus YBR171W, strain sec66, active compounds read low 0.98 | locus YBR229C, strain ROT2, active compounds read low 1 | locus YBR231C, strain swc5, active compounds read low 1.01 | locus YBR279W, strain paf1, active compounds read low 0.994 | locus YCL011C, strain gbp2, active compounds read low 0.997 | locus YCL016C, strain dcc1, active compounds read low 1 | locus YCL029C, strain bik1, active compounds read low 1.01 | locus YCL061C, strain MRC1, active compounds read low 0.987 | locus YCL069W, strain vba3, active compounds read low 0.996 | locus YCR088W, strain abp1, active compounds read low 0.999 | locus YDL005C, strain med2, active compounds read low 0.996 | locus YDL035C, strain GPR1, active compounds read low 1.05 | locus YDL040C, strain nat1, active compounds read low 1 | locus YDL074C, strain BRE1, active compounds read low 1.12 | locus YDL101C, strain DUN1, active compounds read low 1.01 | locus YDL185W, strain tfp1, active compounds read low 1.01 | locus YDL192W, strain arf1, active compounds read low 1 | locus YDR001C, strain nth1, active compounds read low 0.998 | locus YDR069C, strain doa4, active compounds read low 1.01 | locus YDR101C, strain arx1, active compounds read low 0.983 | locus YDR137W, strain rgp1, active compounds read low 0.867 | locus YDR159W, strain sac3, active compounds read low 0.998 | locus YDR162C, strain NBP2, active compounds read low 1.03 | locus YDR195W, strain ref2 1.05 | locus YDR297W, strain sur2, active compounds read low 1 | locus YDR318W, strain mcm21, active compounds read low 1 | locus YDR334W, strain swr1, active compounds read low 1.01 | locus YDR335W, strain msn5, active compounds read low 1 | locus YDR388W, active compounds read low 1.01 | locus YDR392W, strain spt3, active compounds read low 0.948 | locus YDR502C, strain sam2, active compounds read low 1.01 | locus YEL003W, strain gim4, active compounds read low 0.996 | locus YEL037C, strain rad23, active compounds read low 0.989 | locus YEL061C, strain CIN8 (second series), active compounds read low 1 | locus YEL061C, strain CIN8, active compounds read low 1.02 | locus YER015W, strain faa2, active compounds read low 1 | locus YER016W, strain bim1, active compounds read low 0.994 | locus YER110C, active compounds read low 0.987 | locus YER111C, strain swi4, active compounds read low 0.998 | locus YER155C, strain BEM2 (second series), active compounds read low 1.01 | locus YER155C, strain BEM2, active compounds read low 1 | locus YER167W, strain BCK2, active compounds read low 1 | locus YFR010W, strain ubp6, active compounds read low 1.01 | locus YGL078C, strain dbp3, active compounds read low 1.02 | locus YGL086W, strain mad1, active compounds read low 0.999 | locus YGL167C, strain pmr1, active compounds read low 0.989 | locus YGL173C, strain kem1, active compounds read low 1 | locus YGL227W, strain vid30, active compounds read low 1 | locus YGL240W, strain doc1, active compounds read low 1.01 | locus YGL248W, strain PDE1, active compounds read low 1.05 | locus YGL253W, strain hxk2, active compounds read low 0.996 | locus YGR135W, strain pre9, active compounds read low 1.07 | locus YGR252W, strain gcn5, active compounds read low 1.08 | locus YHR013C, strain ard1, active compounds read low 1.05 | locus YHR027C, strain rpn1, active compounds read low 0.992 | locus YHR030C, strain SLT2, active compounds read low 0.985 | locus YHR079C, strain IRE1 (second series), active compounds read low 1.02 | locus YHR079C, strain IRE1, active compounds read low 0.994 | locus YHR094C, strain hxt1, active compounds read low 1.01 | locus YHR129C, strain ARP1, active compounds read low 1.02 | locus YHR142W, strain chs7, active compounds read low 0.981 | locus YHR200W, strain rpn10, active compounds read low 1.03 | locus YIL066C, strain RNR3, active compounds read low 1.02 | locus YIL073C, strain SPO22, active compounds read low 1.07 | locus YIL125W, strain kgd1, active compounds read low 1 | locus YIR030C, strain dcg1, active compounds read low 0.99 | locus YJL092W, strain hpr5, active compounds read low 0.997 | locus YJL095W, strain BCK1 (second series), active compounds read low 1 | locus YJL095W, strain BCK1, active compounds read low 1.04 and 1 | locus YJL115W, strain asf1, active compounds read low 1.01 | locus YJL129C, strain trk1, active compounds read low 1.04 | locus YJL134W, strain LCB3, active compounds read low 1 | locus YJL154C, strain vps35, active compounds read low 0.989 | locus YJL164C, strain tpk1, active compounds read low 1.01 | locus YJL166W, strain qcr8, active compounds read low 0.994 | locus YJL168C, strain set2, active compounds read low 1 | locus YJL187C, strain SWE1 (second series), active compounds read low 1.03 | locus YJL187C, strain SWE1, active compounds read low 1 | locus YJR043C, strain POL32, active compounds read low 1.08 | locus YJR066W, strain TOR1, active compounds read low 0.938 | locus YKL009W, strain mrt4, active compounds read low 1.03 | locus YKL068W, active compounds read low 1 | locus YKL085W, strain MDH1 (second series), active compounds read low 0.99 | locus YKL085W, strain MDH1, active compounds read low 0.99 | locus YKL160W, strain elf1, active compounds read low 0.994 | locus YKL190W, strain CNB1, active compounds read low 1.02 | locus YKR001C, strain vps1, active compounds read low 0.99 | locus YKR026C, strain gcn3, active compounds read low 0.999 | locus YKR091W, strain srl3, active compounds read low 1 | locus YLL001W, strain dnm1, active compounds read low 0.988 | locus YLL026W, active compounds read low 1 | locus YLL041C, strain sdh2, active compounds read low 0.985 | locus YLR027C, strain aat2, active compounds read low 0.997 | locus YLR039C, strain RIC1, active compounds read low 1.1 | locus YLR058C, strain SHM2, active compounds read low 1.01 | locus YLR102C, strain apc9, active compounds read low 0.997 | locus YLR113W, strain HOG1, active compounds read low 0.983 | locus YLR221C, strain rsa3, active compounds read low 1 | locus YLR258W, strain gsy2, active compounds read low 0.995 | locus YLR262C, strain YPT6 (second series), active compounds read low 0.914 | locus YLR268W, strain sec22, active compounds read low 1.01 | locus YLR320W, strain mms22, active compounds read low 0.999 | locus YLR342W, strain FKS1 (second series), active compounds read low 0.997 | locus YLR342W, strain FKS1, active compounds read low 0.994 | locus YLR357W, strain rsc2, active compounds read low 1.07 | locus YLR370C, strain arc18, active compounds read low 0.99 | locus YLR371W, strain rom2, active compounds read low 1.04 | locus YLR384C, strain iki3, active compounds read low 0.994 | locus YLR418C, strain cdc73, active compounds read low 1.06 | locus YML016C, strain PPZ1, active compounds read low 0.998 | locus YML032C, strain rad52, active compounds read low 1.01 | locus YML120C, strain ndi1, active compounds read low 1.01 | locus YML124C, strain tub3, active compounds read low 1 | locus YMR058W, strain fet3, active compounds read low 0.997 | locus YMR078C, strain ctf18, active compounds read low 1.01 | locus YMR125W, strain sto1, active compounds read low 1.01 | locus YMR129W, active compounds read low 1 | locus YMR205C, strain PFK2, active compounds read low 1.02 | locus YMR223W, strain ubp8, active compounds read low 1 | locus YMR231W, strain pep5, active compounds read low 0.989 | locus YMR307W, strain GAS1, active compounds read low 1.31 | locus YNL067W, strain RPL9B, active compounds read low 1.02 | locus YNL071W, strain lat1, active compounds read low 0.994 | locus YNL183C, strain NPR1, active compounds read low 0.932 | locus YNL209W, strain ssb2, active compounds read low 0.994 | locus YNL233W, strain BNI4, active compounds read low 1.06 | locus YNL248C, strain rpa49, active compounds read low 1.01 | locus YNL250W, strain rad50, active compounds read low 1.05 | locus YNL271C, strain bni1, active compounds read low 0.995 | locus YNL298W, strain CLA4, active compounds read low 0.975 | locus YNL307C, strain MCK1, active compounds read low 1.02 | locus YNL322C, strain KRE1 (second series), active compounds read low 1 | locus YNL322C, strain KRE1, active compounds read low 1.01 | locus YNR049C, strain mso1, active compounds read low 1 | locus YNR052C, strain pop2, active compounds read low 1.02 | locus YOL012C, strain htz1 1.39 | locus YOL147C, strain pex11, active compounds read low 0.994 | locus YOR001W, strain rrp6, active compounds read low 0.992 | locus YOR061W, strain CKA2, active compounds read low 1 | locus YOR069W, strain VPS5, active compounds read low 0.996 | locus YOR070C, strain gyp1, active compounds read low 0.99 | locus YOR080W, strain dia2, active compounds read low 1.01 | locus YOR083W, strain WHI5, active compounds read low 0.993 | locus YOR106W, strain vam3, active compounds read low 0.999 | locus YOR136W, strain idh2, active compounds read low 1 | locus YOR144C, strain elg1, active compounds read low 1 | locus YOR184W, strain ser1, active compounds read low 0.94 | locus YOR231W, strain MKK1, active compounds read low 1 | locus YOR265W, strain rbl2, active compounds read low 0.999 | locus YOR270C, strain vph1, active compounds read low 0.976 | locus YOR290C, strain snf2, active compounds read low 1.01 | locus YOR316C, strain cot1, active compounds read low 1.02 | locus YPL051W, strain arl3, active compounds read low 0.984 | locus YPL055C, strain LGE1, active compounds read low 1.09 | locus YPL078C, strain atp4, active compounds read low 0.995 | locus YPL106C, strain sse1, active compounds read low 1.07 | locus YPL240C, strain hsp82, active compounds read low 0.986 | locus YPL256C, strain CLN2, active compounds read low 0.972 | locus YPR119W, strain clb2, active compounds read low 0.99 | locus YPR141C, strain kar3, active compounds read low 0.998 | locus YPR163C, strain tif3, active compounds read low 1.01 | locus YPR167C, strain met16, active compounds read low 1.01 | strain wtn01, active compounds read low 0.992
